The values that follow come from PubChem BioAssay AID602350 (Broad Institute, 2012).

Each structure is given as a SMILES string. Results with a measured potency or affinity are listed apart. The source made the active and inactive calls.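 Rule for the calls: active = absorbance falls by 30% or more versus neutral controls, with a potency fitted within twice the top valid dose; inconclusive = no clear call, values can overlap the other calls; inactive = change opposite to expected direction, plus the rest.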

The target of the experiment is Protein disulfide-isomerase (Homo sapiens) (UniProt P07237). The experiment can be described thus: inhibition of PDI-driven insulin aggregation – biochemical, turbidity, absorbance, cherry-picked samples, dose response (AID 602350). Particulars: recombinant PDI insulin aggregation, absorbance 650 nm, 90 min; series mostly up to 19.5 µM.
Protein disulfide-isomerase (Homo sapiens), sequence (P07237 whole entry, looked up): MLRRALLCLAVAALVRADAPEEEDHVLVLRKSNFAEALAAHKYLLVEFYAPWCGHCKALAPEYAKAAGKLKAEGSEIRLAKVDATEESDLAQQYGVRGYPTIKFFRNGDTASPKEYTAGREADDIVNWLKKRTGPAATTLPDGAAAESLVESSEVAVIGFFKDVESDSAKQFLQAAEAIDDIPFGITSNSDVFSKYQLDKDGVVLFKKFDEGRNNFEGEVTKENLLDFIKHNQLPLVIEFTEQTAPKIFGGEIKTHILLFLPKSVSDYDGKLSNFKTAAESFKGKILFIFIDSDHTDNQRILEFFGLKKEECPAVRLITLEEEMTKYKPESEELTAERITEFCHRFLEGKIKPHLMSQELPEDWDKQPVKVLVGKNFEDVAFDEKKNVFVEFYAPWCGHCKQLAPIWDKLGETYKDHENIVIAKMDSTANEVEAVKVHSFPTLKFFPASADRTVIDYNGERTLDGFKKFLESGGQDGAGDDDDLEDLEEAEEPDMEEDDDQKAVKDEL
`CCOC(=O)c1cc(S(=O)(=O)N2CCN(C(=O)OCC)CC2)cn1C`: the result was inactive.

On to `CC(C)c1ccc(Nc2nc(CC(=O)O)cs2)cc1`, for which the result was inactive.

For `CC(C)c1ccc(/C=N/NC(=O)c2ccc(-n3cnnn3)cc2)cc1`, the result was inactive.

Regarding `O=c1cc(CSc2nnnn2-c2ccc(O)cc2)nc2sccn12`, the outcome was inactive.

As for `Cc1ccc2nsnc2c1NC(=O)c1cccnc1Cl`, the outcome was inactive.

For the molecule `CCOc1ccc2nc(SCC(=O)c3ccc(Cl)s3)sc2c1`, the outcome was inactive.

Regarding `CCCCC1CCC(c2nc(-c3ccccn3)no2)CC1` (centres undefined), the result was inactive.

For `COc1ccc(S(=O)(=O)NC(C)C(=O)Nc2ccccc2F)cc1` (centres undefined), the result was inactive.

Turning to `Cc1noc(C)c1S(=O)(=O)Nc1ccc2c(c1)CC(=O)N([C@H](C)CO)C[C@@H](C)[C@@H](CN(C)S(=O)(=O)c1ccc(F)cc1)O2`, the outcome was inactive.

As to `COc1cc2c(cc1OC)C(C)N(CC(=O)Nc1ccc(S(=O)(=O)N3CCCC3)cc1)CC2` (centres undefined), the result was inactive.

In the case of `CCOc1ccc(/C=N/OC(C)C(=O)NCc2ccc3c(c2)OCO3)cc1` (centres undefined), the outcome was inactive.

As for `CCOC(=O)c1c(CN(CC)CC)n(C)c2cc(Br)c(O)cc12`, the result was inactive.

Take `O=C(O)CCc1ccc(-c2cccs2)n1NC(=O)c1ccco1`: the outcome was inactive.

For the molecule `Cc1cccc(C(=O)OCC(=O)N2CCCCCC2)c1O`, the result was inactive.

With `C[C@H](CO)N1C[C@H](C)[C@@H](CN(C)Cc2ccccc2)Oc2ccc(NC(=O)Nc3ccccc3)cc2CC1=O`, the outcome was inactive.

As for `Cc1ccc(O)c(NC(=O)CSc2n[nH]c(-c3ccccc3)n2)c1`, the result was inactive.

Take `O=C(Nc1ccc(Br)cc1F)c1cccnc1`: the outcome was inactive.

As to `CC(=O)C1=C(O)C(=O)N(CCc2c[nH]c3ccccc23)C1c1cccc(O)c1` (centres undefined), the outcome was inactive.

Regarding `COc1ccc(/C(C)=N/NC(=O)CNC(=O)c2cccs2)cc1`, the result was inactive.

Regarding `COc1ccc(OCCN2CCC(C(=O)NC(c3ccsc3)c3ccccc3C)CC2)cc1` (centres undefined), the outcome was inactive.

Turning to `COCC(=O)N(C)C1(c2nnnn2CCOC(=O)Nc2ccc(Cl)cc2)CCCC1`, the outcome was inactive.

For `COCC(=O)N(C)C1(c2nnnn2CCOC(=O)Nc2ccc(Cl)cc2)CCCCC1`, the result was inactive.

In the case of `Cc1c(O)ccc2c(CN3CCN(Cc4ccccc4)CC3)cc(=O)oc12`, the result was inactive.

With `Cc1ccc(C)c(N2CCN(S(=O)(=O)c3ccc4c(c3)OCCO4)CC2)c1`, the outcome was inactive.

Turning to `Cc1cc(NC(=O)CSc2[nH]c(=O)cc(C(F)(F)F)c2C#N)no1`, the outcome was inactive.

Regarding `O=C(NCc1ccccc1CN1CCCC1)c1cc2ccccc2o1`, the outcome was inactive.

In the case of `Cc1cc(Cl)ccc1OCc1n[nH]c(=S)n1C1CCCCC1`, the outcome was inactive.

On to `COc1cc(CCC(=O)OCC(=O)Nc2cc(S(=O)(=O)N3CCOCC3)ccc2Cl)cc(OC)c1OC`, for which the result was inactive.

Take `C[C@@H]1CN([C@H](C)CO)C(=O)c2cc(NC(=O)Cc3cn(C)c4ccccc34)ccc2O[C@@H]1CN(C)S(=O)(=O)c1ccc(F)cc1`: the result was inactive.

For `O=C(NCc1ccccc1)c1cc(C2CCCN(C(=O)C3CCCCC3)C2)on1` (centres undefined), the result was inactive.

As to `CCOc1c(Cl)cc(CNC(C)(C)CC(C)(C)C)cc1OC`, the result was inactive.

On to `Cc1noc(C)c1-c1ccc(C(=O)NCc2ccc(Cl)cc2)c2occc12`, for which the outcome was inactive.

As to `CCOc1ccc2nc(NS(=O)(=O)Cc3ccccc3)sc2c1`, the result was inactive.

For the molecule `CCOc1ccc(NC(=O)CN(C)C(=O)c2cc(C)nc3ccccc23)cc1OCC`, the result was inactive.

For the molecule `Cn1c(=O)n(CCCOc2ccc(Br)cc2)c2ccccc21`, the outcome was inactive.

Turning to `C=CC[C@H](CC(=O)N(CCO)Cc1ccccc1)C(=O)N[C@H](COC(=O)[C@@H](CC=C)Cc1ccc(F)cc1)Cc1c[nH]c2ccccc12`, the outcome was inactive.

Take `CCOC(=O)C1(Cc2ccc(O)cc2)NC(c2ccccc2F)C2C(=O)N(C)C(=O)C21` (centres undefined): the outcome was inactive.

In the case of `O=C(NCCc1c[nH]c2ccccc12)/C(=C\c1cccnc1)NC(=O)c1ccccc1Br`, the outcome was inactive.

As for `CN1CCN(Cc2nc3ccccc3c(=O)n2Cc2nc(-c3ccc4ccccc4c3)cs2)CC1`, the outcome was inactive.
